This is an account of results in ChEMBL document CHEMBL1961873, “Compounds: GSK PKIS; Assays: Nanosyn kinase panel” (2012).

The target in test [1] is Casein kinase I isoform gamma-2 (Homo sapiens) (UniProt P78368). The following applies: at 1 µM.
Test [2] deals with Casein kinase I isoform gamma-3 (Homo sapiens) (UniProt Q9Y6M4). The following applies: at 0.1 µM.
The target is the same in test [3]. The following applies: at 1 µM.
The target in test [4] is Cyclin-dependent kinase 1 (Homo sapiens) (UniProt P06493). The following applies: at 0.1 µM.
Cyclin-dependent kinase 1 (Homo sapiens), sequence (P06493 whole entry, looked up): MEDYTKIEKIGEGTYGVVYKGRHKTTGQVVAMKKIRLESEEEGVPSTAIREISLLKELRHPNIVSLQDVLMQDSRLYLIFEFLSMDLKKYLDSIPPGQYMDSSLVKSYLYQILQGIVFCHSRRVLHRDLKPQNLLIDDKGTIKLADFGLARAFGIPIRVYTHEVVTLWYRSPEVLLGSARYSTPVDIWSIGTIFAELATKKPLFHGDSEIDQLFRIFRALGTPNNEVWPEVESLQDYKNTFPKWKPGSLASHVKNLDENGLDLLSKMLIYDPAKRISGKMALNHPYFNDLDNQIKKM
Test [5] shares this target. As to conditions: at 1 µM.
In test [6] the target is Cyclin-dependent kinase 2 (Homo sapiens) (UniProt P24941). As to conditions: at 0.1 µM.
Test [7] shares this target. As to conditions: at 1 µM.
Test [8] has the same target. As to conditions: at 0.1 µM. The source holds these as a separate data set.
Test [9] has the same target. As to conditions: at 1 µM. The source holds these as a separate data set.
Test [10] concerns the target CDK3/Cyclin E (Homo sapiens) (UniProt P24864+Q00526). As to conditions: at 0.1 µM.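 Further: reported percentages are mean inhibition values.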

The structures appear in SMILES notation.

CDK3/Cyclin E (Homo sapiens), sequence (P24864 whole entry, looked up): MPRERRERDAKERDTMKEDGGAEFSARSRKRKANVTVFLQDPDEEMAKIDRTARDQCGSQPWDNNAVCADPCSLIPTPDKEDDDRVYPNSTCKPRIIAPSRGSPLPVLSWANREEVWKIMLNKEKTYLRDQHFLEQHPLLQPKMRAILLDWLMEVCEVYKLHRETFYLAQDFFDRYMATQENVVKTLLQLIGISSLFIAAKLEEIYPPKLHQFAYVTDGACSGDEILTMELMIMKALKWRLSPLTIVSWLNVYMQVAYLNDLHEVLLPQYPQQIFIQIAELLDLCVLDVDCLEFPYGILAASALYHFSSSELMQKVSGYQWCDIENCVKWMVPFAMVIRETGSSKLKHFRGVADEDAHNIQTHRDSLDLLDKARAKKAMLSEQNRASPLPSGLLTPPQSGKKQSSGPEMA
CDK3/Cyclin E (Homo sapiens), sequence (Q00526 whole entry, looked up): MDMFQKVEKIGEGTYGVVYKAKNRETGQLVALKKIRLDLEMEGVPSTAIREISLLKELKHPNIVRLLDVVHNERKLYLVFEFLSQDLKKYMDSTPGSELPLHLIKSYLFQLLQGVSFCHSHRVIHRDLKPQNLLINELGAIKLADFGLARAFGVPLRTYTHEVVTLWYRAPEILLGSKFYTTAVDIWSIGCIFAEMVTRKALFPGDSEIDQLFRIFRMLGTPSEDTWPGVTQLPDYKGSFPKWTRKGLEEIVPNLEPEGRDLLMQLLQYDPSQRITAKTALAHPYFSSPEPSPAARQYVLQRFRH
Casein kinase I isoform gamma-3 (Homo sapiens), sequence (Q9Y6M4 whole entry, looked up, canonical isoform): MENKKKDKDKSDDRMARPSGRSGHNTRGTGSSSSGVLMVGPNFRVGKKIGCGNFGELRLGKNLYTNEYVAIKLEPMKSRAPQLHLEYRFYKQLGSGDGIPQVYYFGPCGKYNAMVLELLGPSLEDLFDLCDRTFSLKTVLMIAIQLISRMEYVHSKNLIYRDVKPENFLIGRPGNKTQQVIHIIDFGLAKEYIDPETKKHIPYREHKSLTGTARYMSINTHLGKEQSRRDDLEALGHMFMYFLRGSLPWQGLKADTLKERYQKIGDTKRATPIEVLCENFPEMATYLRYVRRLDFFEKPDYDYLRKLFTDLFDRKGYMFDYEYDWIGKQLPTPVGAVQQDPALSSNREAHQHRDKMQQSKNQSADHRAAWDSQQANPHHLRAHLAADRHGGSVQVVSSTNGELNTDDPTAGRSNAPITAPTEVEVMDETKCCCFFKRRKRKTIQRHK
Casein kinase I isoform gamma-2 (Homo sapiens), sequence (P78368 whole entry, looked up, canonical isoform): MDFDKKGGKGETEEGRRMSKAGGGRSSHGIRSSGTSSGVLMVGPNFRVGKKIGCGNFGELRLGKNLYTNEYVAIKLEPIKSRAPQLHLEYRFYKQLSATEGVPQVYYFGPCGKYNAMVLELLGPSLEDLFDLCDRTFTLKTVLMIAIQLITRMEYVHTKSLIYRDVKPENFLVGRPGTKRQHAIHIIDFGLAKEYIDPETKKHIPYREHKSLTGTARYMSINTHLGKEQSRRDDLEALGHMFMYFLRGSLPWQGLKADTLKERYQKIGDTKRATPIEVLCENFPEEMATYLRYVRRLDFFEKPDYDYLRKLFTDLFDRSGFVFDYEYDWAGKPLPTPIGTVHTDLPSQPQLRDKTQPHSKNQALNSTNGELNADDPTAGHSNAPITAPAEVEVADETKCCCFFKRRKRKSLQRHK

For orientation: inhibition means the relative decrease from the control value, in per cent. Consider `COc1ccc2cc(-c3c(-c4ccncc4)nc(-c4ccc(S(C)(=O)=O)cc4C)n3C)ccc2c1`, for which the inhibition in test [1] is 4.03%; in [2], 3.31%; in test [3] it was 2.13%; in test [4], 1.11%; in [5], 1.69%; in [6], 2.79%. In addition, the inhibition was -7.25% in test [7], 3.25% in [8], 2.47% in test [9] and 5.76% in test [10].
With `O=C(Nc1n[nH]c2nc(-c3ccco3)ccc12)C1CC1`, the inhibition is 1.22% in test [1]; -1.28% in [2]; 0.46% in [3]; -0.24% in test [4]; 2.61% in [5]; 3.24% in [6]. The inhibition was 6.79% in test [7], -0.16% in test [8], 3.89% in test [9] and 0.19% in test [10].
On to `Clc1ccc(CNc2nccc(-c3cnn4ncccc34)n2)cc1`, for which the inhibition is 12% in test [1]; -0.98% in test [2]; 12.9% in test [3]; 7.01% in test [4]; 36.3% in [5]; 4.06% in test [6]. The inhibition was 17.6% in test [7], 4.31% in test [8], 21.5% in test [9] and 3.02% in test [10].
Take `c1ccc(-c2n[nH]cc2-c2ccnc(-c3ccc(OCCN4CCOCC4)cc3)c2)nc1`: the inhibition in test [1] is -2.28%; in test [2], -0.5%; in [3] it was 2.07%; in test [4], 5.08%; in test [5], 4.83%; in test [6], 0.41%. For the same compound, the inhibition in test [7] came to 0.03%; in test [8], 4.78%; in test [9] it was 4.73%; in [10], 5.94%.
On to `NC(=O)c1cc(-c2ccc(F)cc2)cc(-c2ccncc2)c1N`, for which the inhibition in [1] worked out at 6.08%; in test [2] it was 4.13%; in [3], 2.66%; in test [4], 0.65%; in [5] it was 0.73%; in test [6] it was 2.41%. For the same compound, the inhibition is -6.47% in [7], 2.49% in [8], 2.14% in [9] and 4.68% in [10].
Regarding `Cc1ccc(C(=O)NC2CCC2)cc1-c1ccc(C(=O)NCC2CC2)cc1`, the inhibition worked out at 2.95% in test [1]; 2.2% in test [2]; 2.4% in test [3]; 0.42% in [4]; 1.39% in test [5]; 2.38% in [6]. Further, the inhibition in test [7] was 0.45%; in test [8] it was 2.25%; in test [9], 3.3%; in [10], 2.79%.
Take `COC(=O)Nc1nc2ccc(Sc3ccc(NC(=O)Nc4cc(C(F)(F)F)ccc4F)cc3)cc2[nH]1`: the inhibition is 1.01% in test [1]; 0.1% in test [2]; 0.39% in [3]; 0.09% in test [4]; 3.86% in [5]; -0.08% in [6]. Also, the inhibition in [7] was 6.71%; in [8], 0.48%; in [9], 0.81%; in test [10], -0.31%.
For `CN1CCN(CCCNc2nc3ccc(Oc4ccc(NC(=O)Nc5cc(C(F)(F)F)ccc5F)cc4)cc3[nH]2)CC1`, the inhibition in test [1] was -2.41%; in test [2] it was -3.59%; in test [3], -4.66%; in test [4], -2.5%; in test [5] it was -3.79%; in test [6], -3.51%. The inhibition is 5.29% in [7], -2.32% in test [8], -2.03% in test [9] and 0.7% in [10].
In the case of `CN(c1ccc(NC(=O)Nc2c(Cl)cccc2Cl)cc1)c1ccnc(Nc2cccc(CS(C)(=O)=O)c2)n1`, the inhibition is 0.63% in test [1]; 1.67% in [2]; -1.25% in [3]; 0.58% in test [4]; 3.72% in test [5]; 3.62% in test [6]. Moreover, the inhibition in [7] was 12.2%; in [8], -0.54%; in test [9], 2.62%; in test [10], 0.7%.
Consider `O=C(Nc1ccc(Oc2ccc3[nH]c(NC(=O)c4ccccc4)nc3c2)cc1)Nc1cc(C(F)(F)F)ccc1F`, for which the inhibition in test [1] was 2.09%; in [2] it was 1.5%; in test [3], 2.93%; in [4], 0.28%; in test [5], 3.27%; in [6], 0.68%. The inhibition was determined as 4.24% in [7], 2.28% in test [8], 4.67% in [9] and 1.65% in [10].
In the case of `c1ccc(Oc2ccc(Nc3ncc(-c4ccccc4)o3)cc2)cc1`, the inhibition in [1] was 2.07%; in test [2], -0.2%; in test [3], 1.13%; in test [4] it was 0.18%; in test [5], 1.13%; in [6], 0.43%. Moreover, the inhibition in [7] was 1.24%; in [8] it was 0.94%; in test [9], 3.16%; in test [10], 0.29%.
On to `Fc1ccc(-c2nc3n(c2-c2ccncc2)CCS3)cc1`, for which the inhibition in [1] is 4.78%; in test [2] it was 0.7%; in test [3], 8.82%; in [4] it was -2.26%; in test [5], -3.55%; in [6], -1.04%. For the same compound, the inhibition in [7] is 1.08%; in test [8], 0.41%; in test [9], 0.29%; in [10], 4.27%.
For `CCS(=O)(=O)c1ccc(OC)c(Nc2ncc(-c3cccc(-c4ccccc4F)c3)o2)c1`, the inhibition in test [1] was -0.35%; in test [2], 0.39%; in test [3], 0.12%; in [4] it was 0.67%; in [5] it was 2.37%; in [6], 1.76%. Also, the inhibition came out at 7.78% in test [7], 0.27% in [8], 3.78% in [9] and 0.64% in test [10].
Turning to `COc1cc(Nc2ncc3c(C)nc(-c4cccc(C(F)(F)F)c4)n3n2)cc(OC)c1OC`, the inhibition is 3.91% in test [1]; 2.45% in test [2]; 4.96% in test [3]; 0.7% in test [4]; 6.83% in test [5]; 3.13% in [6]. For the same compound, the inhibition in test [7] worked out at 20.8%; in test [8], 6%; in [9] it was 28.8%; in test [10], 2.35%.
As to `Cc1nnc(-c2ccc(C)c(-c3ccc(C(=O)NCc4ccc(Cl)cc4)cc3)c2)o1`, the inhibition in test [1] was 1.06%; in [2], -1.5%; in test [3], -0.65%; in test [4], -3.13%; in [5] it was -1.46%; in test [6] it was -1.4%. Further, the inhibition was -2.99% in [7], 0.91% in [8], 0.03% in test [9] and 4.6% in [10].
As for `C[C@@H](Oc1cc(-n2cnc3ccc(OCC4CCN(C)CC4)cc32)sc1C(N)=O)c1ccccc1Cl`, the inhibition was 7.87% in test [1]; 3.89% in test [2]; 5.6% in [3]; 1.74% in [4]; 3.79% in test [5]; 3.1% in test [6]. The inhibition was 4.03% in [7], 2.66% in [8], 5.46% in test [9] and -2.62% in test [10].
Turning to `NCc1ccc(-n2c(-c3nonc3N)nc3cnccc32)cc1`, the inhibition is 7.87% in [1]; 2.05% in [2]; 10.7% in [3]; 3.12% in test [4]; 10.5% in test [5]; 5.13% in [6]. Further, the inhibition in [7] came to 30.4%; in test [8] it was 10.1%; in test [9], 31.4%; in test [10] it was 6.87%.
